Source: PubChem BioAssay AID1851 (National Center for Advancing Translational Sciences (NCATS), 2009)
The whole screen tested about 16,000 compounds, of which about 2,600 (16%) were called active. Not shown: some 20% with an inconclusive outcome. The call rests on the fitted dose curve; in most records, active means well fitted curve in the direction sought with a large enough effect; inconclusive means small, poorly fitted or top-dose-only effect, or effect the other way; inactive means no such curve, though single readings can be large or run the other way. The list is a sample of the results.

What follows are compounds tested against Cytochrome P450 2D6 (Homo sapiens) (UniProt P10635) (assay: Cytochrome panel assay with activity outcomes). Settings: recombinant CYP, pro-luciferin dealkylation, luminescence, p450-cyp2d6; series mostly up to 57.1 µM; activity, negative = inhibition: at the top concentration.
On the % scale 0 is the no-effect control and ±100 the full control effect.

Sequence of Cytochrome P450 2D6 (Homo sapiens) (P10635 whole entry, looked up): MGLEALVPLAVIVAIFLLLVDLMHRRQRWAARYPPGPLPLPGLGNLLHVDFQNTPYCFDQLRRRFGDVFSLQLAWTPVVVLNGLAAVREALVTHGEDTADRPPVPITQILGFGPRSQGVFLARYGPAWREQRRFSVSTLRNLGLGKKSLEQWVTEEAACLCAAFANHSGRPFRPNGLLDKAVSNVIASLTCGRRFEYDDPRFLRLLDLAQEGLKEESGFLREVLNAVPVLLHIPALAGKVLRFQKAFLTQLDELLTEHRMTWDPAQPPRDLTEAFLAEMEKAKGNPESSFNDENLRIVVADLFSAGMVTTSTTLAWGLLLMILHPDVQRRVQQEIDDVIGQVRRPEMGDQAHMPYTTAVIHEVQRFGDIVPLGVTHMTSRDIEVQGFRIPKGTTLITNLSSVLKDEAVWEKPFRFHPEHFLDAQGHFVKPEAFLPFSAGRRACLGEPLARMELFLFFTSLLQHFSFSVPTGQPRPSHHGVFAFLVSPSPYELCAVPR

SMILES | activity, negative = inhibition | AC50
Cc1ccc(CNC(=O)Cc2csc(Nc3nc(=S)[nH]c4ccccc34)n2)cc1 | -28.3% (inactive) | 
CC1=N/C(=C\c2ccc([N+](=O)[O-])cc2)C(=O)N1c1ccc(Br)c(C)c1 | 3.34% (inactive) | 
CCOc1cc(/C=C2/C(=N)N3C=CSC3=NC2=O)ccc1OCCCOc1ccccc1C | 1.57% (inactive) | 
CCOC(=O)C1C(=O)C=C(c2ccc(C)cc2)CC1c1ccco1 (centres undefined) | -21.1% (inactive) | 
O=C1[C@H]2CCn3c(=O)n(-c4ccccc4)c(=O)n3[C@H]2[C@H](O)[C@H]2O[C@@H]12 | -6.63% [at 11.4 µM] (inactive) | 
CCCN=C(N)NCCC[C@H](N)C(=O)O |  | 7.94 µM (active)
COCCCNC(=O)CN(c1ccc(OC)cc1)S(=O)(=O)c1ccc(NC(C)=O)cc1 | -0.214% (inactive) | 
Clc1ccc(-c2nnc(-c3cccc4ccccc34)o2)cc1Cl | 17.5% [at 11.4 µM] (inactive) | 
O=C(c1cccc(F)c1)N1CCC2(CC1)CCN(c1ccncc1)CC2 |  | 20 µM (active)
CC(C)Cn1c(N)c(C(=O)CSc2ccc3c(c2)OCCO3)c(=O)n(C)c1=O | -14.7% (inactive) | 
COC(=O)[C@](C)(N)Cc1ccc(O)cc1 | 4.18% (inactive) | 
Cc1cc(N2CCN(C)CC2)nc2ccc(NC(=O)CCC(=O)NCc3ccco3)cc12 | -1.82% (inactive) | 
CCOC(=O)c1cnc(N(C)C)nc1SC(=N)N | -3.04% [at 11.4 µM] (inactive) | 
Cc1ccc(C(=O)N/N=C/c2nc3ccccc3n2C)cc1 | -3% (inactive) | 
CC(C)(S)[C@H](N)C(=O)O | 14.1% [at 11.4 µM] (inactive) | 
CC1(C)N=C(N)N=C(N)N1CCCCc1ccccc1 |  | 3.16 µM (active)
Cc1cc(NC(=O)C2CCCC2)n(-c2nc3ccccc3[nH]2)n1 | -10.9% (inactive) | 
O=C(Nc1ccc(N=Nc2ccccc2)cc1)c1ccc(Cl)cc1Cl | 8% (inactive) | 
Nc1nc(SCc2ccccc2Cl)cc(C(=O)O)n1 | 4.28% [at 11.4 µM] (inactive) | 
O=C(O)[C@H](Cc1cc(I)c(O)c(I)c1)C1CCCCC1 | 10.8% [at 11.4 µM] (inactive) | 
CCCCc1cc(=O)oc2cc(OCC(=O)N(CC)CC)ccc12 |  | 12.6 µM (active)
COc1ccc(-c2coc3cc(OC)cc(O)c3c2=O)cc1 |  | 0.0355 µM (active)
Cc1onc(-c2c(F)cccc2Cl)c1C(=O)N[C@H]1C(=O)N2[C@H]1SC(C)(C)[C@H]2C(=O)O | 1.45% [at 25.6 µM] (inactive) | 
COCCCN=CC1=C(O)CC(C)(C)CC1=O | 2.61% (inactive) | 
Cc1ccc2nc(NC(=O)CSCC(=O)OCC(=O)c3ccc(Br)cc3)sc2c1 | -12.5% (inactive) | 
CN(CCC#N)C(=O)c1ccc(CNS(=O)(=O)c2ccc(F)cc2)cc1 |  | 28.2 µM (active)
O=C(NCCCN1CCN(c2ccccc2F)CC1)C1CCC(=O)N1C1CCCCC1 (centres undefined) | -17.4% (inactive) | 
Cc1cccc(CN2CCN([C@@H](c3ccccc3)c3ccc(Cl)cc3)CC2)c1 |  | 3.16 µM (active)
CCc1ccc(-c2csc(NC(=O)C3CCCO3)c2C(=O)OC(C)C)cc1 (centres undefined) | -13.9% (inactive) | 
